Hits are enriched below; roughly 17% of the tested compounds scored in any of these assays.
DT40 TDP1 no CPT: qHTS for Inhibitors of human tyrosyl-DNA phosphodiesterase 1 (TDP1): qHTS in cells in absence of CPT; DT40 Tdp1-/- hTDP1 cells, no CPT, ATP luminescence, 48 h; Potency, µM (series often up to 46.2 µM), for inactives: at the top dose activity change, negative = growth inhibition, actives largely listed as inhibitors; actives 15% (n = 420,000); note: % is set by controls: 0 for no effect and ±100 for the full control effect; nearly all actives have a fitted effect of over 55% in size
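No-CPT arm: Tdp1-/-;hTDP1 DT40 cells (400/well) plus compounds, incubated ≥48 hr at 37 °C. Readout CellTiter-Glo luminescence.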
ClpP mod: qHTS Assay for Activators of ClpP | ATP-dependent Clp protease proteolytic subunit (Bacillus subtilis (strain 168)), P80244 | purified B. subtilis ClpP, FRET peptide cleavage, 20 min | Potency, µM (highest dose often 57.5 µM), without a hit: top-dose activity change, negative = active | actives 1.9% (n = 340,000) | AID 651965, 2013; active = well fitted falling curve with a large enough effect; inconclusive = small, poorly fitted or top-dose-only effect; inactive = no such curve, though single readings can be large or run the other way; note: the source files actives as falling curves though it sought activators and does not explain the sign; nearly all actives have a fitted effect of over 65% in size
Target sequence (P80244 whole entry, looked up): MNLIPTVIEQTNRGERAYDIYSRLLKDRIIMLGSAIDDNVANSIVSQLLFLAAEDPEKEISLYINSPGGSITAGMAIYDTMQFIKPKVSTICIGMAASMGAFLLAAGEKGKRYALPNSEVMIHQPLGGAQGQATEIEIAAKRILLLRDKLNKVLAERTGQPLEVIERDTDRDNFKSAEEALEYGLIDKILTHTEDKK
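FRET quenching reversal measured ClpP activation: 10 microg/mL B. subtilis ClpP at pH 8 with the FRET-FV decapeptide, read at 430 nm after 320 nm excitation. The 20-min minus 0-min signal was scaled between DMSO/no-enzyme wells and ADEP (5.8 microM final).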
DT40 TDP1 CPT: growth inhibition of DT40 Tdp1-/-;hTDP1 cells with camptothecin (screen for TDP1 inhibitors). Potency, µM (titrated, usually from 46.2 µM), for the others: at the top dose activity change, negative = growth inhibition, actives largely listed as inhibitors. AID 686979. actives 12% (n = 420,000). chicken DT40 Tdp1-/-;hTDP1 cells + 20 nM CPT, ATP luminescence, 48 h; note: % is set by controls: 0 for no effect and ±100 for the full control effect; nearly all actives have a fitted effect of over 55% in size
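Chicken DT40 Tdp1-/- cells stably complemented with human TDP1 were seeded at 400 cells/well in medium containing 20 nM camptothecin, exposed to pin-transferred compounds, and grown at 37 °C for at least 48 hr. Viability was read as ATP luminescence.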
TDP1 inh: TDP1 (human) enzyme inhibition; AID 485290; Potency, µM (highest dose often 130 µM), for inactives: at the top dose activity change, negative = inhibition, usual class: inhibitors; recombinant TDP1, AlphaScreen DNA substrate cleavage; actives 0.28% (n = 350,000); note: % is set by controls: 0 for no effect and ±100 for the full control effect; nearly all actives have a fitted effect of over 40% in size
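Signal: AlphaScreen proximity between streptavidin donor and anti-FITC acceptor beads on intact substrate. Reaction: Tdp1 1 nM, substrate 15 nM final, 5 min RT after 15 min compound preincubation.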
Numbers without * were called inactive; ? = inconclusive; . = no result shown; [ ] = another dose, or the depositor's remark. Unless noted, calls come from the whole dose curve; as a rule, active = well fitted curve in the direction sought with a large enough effect; inconclusive = small, poorly fitted or top-dose-only effect, or another doubt; inactive = no such curve, though single readings can be large; an effect the other way counts as inactive or inconclusive. Potency is the fitted concentration of half-maximal effect.

SMILES | DT40 TDP1 no CPT | ClpP mod | DT40 TDP1 CPT | TDP1 inh
O=S(=O)(c1ccc(SCc2ccc(Cl)cc2)nc1)N1CCCC1 | 14.6µM* | -2.6% | ? | -9.2%
Cc1ccc(NC(=O)CSc2ncc3c(n2)-c2ccc(Cl)cc2N(C)S3(=O)=O)cc1F | ? | -20.3% | 23.1µM* | 5.3%
O=CN1CCCN(Cc2nc(-c3cccc(Cl)c3)no2)CC1 | 0.8% | -0.4% | -15.6% | 2.7%
COc1ccc(CNC(=O)C[C@H]2C[C@H](C(=O)N(C(C)C)C(C)C)[C@@]3(C)c4[nH]c5cc(CCC(=O)N(C)C)ccc5c4CCN3C2=O)cc1OC | ? | -4.5% | -9.7% | 0.2%[56.1 µM]
O=C1NC(=O)/C(=C/c2ccc(-c3cc(C(=O)O)ccc3Cl)o2)S1 | -15.8% | -11.0% | 0.7% | 31.6µM*
COc1cc(OC)cc(-c2nc3nc(C)c(CCC(=O)Nc4ccc(F)cc4F)c(C)n3n2)c1 | 13µM* | 3.8% | ? | 3.5%
CC(C)C(=O)Nc1nc(-c2ccc(S(=O)(=O)N3CCOCC3)cc2)cs1 | ? | 31.6µM* | ? | 1.7%
CN(C)CCN[C@H]1CCC2C3CC=C4C[C@@H](O)CC[C@]4(C)C3CC[C@@]21C (stereo not given in full) | 3.26µM* | -1.9% | 5.8µM* | -0.2%
N#CCn1c(CN2CCCC2)nc2ccccc2c1=O | -7.8% | . | 6.9% | -5.8%
CCN(CC)S(=O)(=O)c1ccc(O)c(NC(=O)c2cc(-c3cc(OC)c(OC)c(OC)c3)nc3ccccc23)c1 | 20.6µM* | . | ? | -1.3%
O=C(c1cc2nc(-c3ccco3)cc(C(F)(F)F)n2n1)N1CCc2ccccc2C1 | 23.1µM* | -26.3% | ? | -1.5%
CC(C)CC(N)c1csc(Nc2ccccn2)n1 (stereo not given) | ? | -7.4% | 14.6µM* | .
O=C(CSc1nc(-c2ccccc2)cs1)NCCN1C(=O)CSC1=O | -14.8% | -0.9% | -2.0% | 5.4%
COC(=O)C1(C(=O)OC)C[C@H](/C=C/c2ccccc2)N(Cc2ccccc2OC)[C@@H]1c1ccc(F)cc1 | ? | 0.9% | ? | .
CCOC(=O)C1=C(NC(=S)NC(=O)c2ccccc2)c2ccccc2CC1C(C)C (stereo not given) | 23.1µM* | 3.6% | ? | 5.3%
Cc1ccc2cc(F)c(F)c(F)c2n1 | -1.9% | 0.3% | 3.9% | .
CC(=O)C[C@@H]1OC2CCCCC2N1S(=O)(=O)c1ccc(C)cc1 (stereo not given in full) | -7.2% | 0.1% | 2.6% | .
CC(=O)ON(C(C)=O)c1ccc(/C=C2\C=Cc3ccccc32)cc1 | ? | -1.1% | ? | .
O=C(OCC(=O)c1c[nH]c2ccccc12)c1ccco1 | -20.5% | -2.0% | -17.6% | 1.0%
O=C(N/N=C/c1cccc(O)c1)c1csc2ccccc12 | 0.651µM* | -3.6% | ? | 8.8%
Cc1ccc(C(O)c2ccc(-n3ccnc3)cc2)cc1 (stereo not given) | 14.6µM* | -8.4% | ? | .
O=C(/C=C/c1ccco1)Nc1nc(-c2ccccc2)cs1 | ? | -3.0% | -20.6% | 8.5%
Cc1c(C#N)c2ncn(Cc3ccccc3)c(=O)c2n1-c1ccccc1 | -22.4% | -2.1% | -1.7% | 1.0%
CCOc1cccc2sc(N3CCN(C(=O)C(C)(C)C)CC3)nc12 | 20.6µM* | 1.3% | ? | -2.6%
CC[N+](C)(CC)CCC(c1ccccc1)C1CCCCC1 (stereo not given) | ? | . | 8.2µM* | .
SMILES | DT40 TDP1 no CPT | ClpP mod | DT40 TDP1 CPT | TDP1 inh
CC(=O)c1ccc(-c2ccc([C@H]3[C@@H]4C=CCC[C@@]4(C)C(=O)N3Cc3ccccc3)c(F)c2)cc1 | 16.4µM* | -6.2% | 20.6µM* | 1.2%
CCN(CC)C(=S)Sc1c(-c2ccccc2)c2cc(Cl)ccc2[nH]c1=O | ? | 2.3% | 2.31µM* | 5.9%
COc1ccc(NC(=O)c2ccc(-n3cccn3)c([N+](=O)[O-])c2)cc1 | ? | . | 4.9% | -2.7%
CNC(=S)N/N=C/c1c(C)nn(-c2ccc(F)cc2)c1Cl | 14.6µM* | . | ? | 0.0%
Cc1nnc2n(Cc3ccccc3)c(=O)c3c4c(sc3n12)CCCC4 | . | . | . | 9.5%
COc1ccc(CCNC(=O)CCc2cn(Cc3ccc(C)cc3)c3ccccc23)c(OC)c1OC | ? | ? | ? | 2.6%
Cc1cc(NC(=O)CCSc2ccc(Cl)cc2)no1 | 2.3% | . | 13.6% | 1.2%
CO[C@H]1CN(C)C(=O)c2ccc(NC(=O)C3CCC3)cc2OC[C@H](C)N(Cc2ccc(F)cc2)C[C@@H]1C | ? | -0.4% | ? | .
Cc1ccc(NC(=O)C2CCCN2S(=O)(=O)c2cccc3cccnc23)cc1C (stereo not given) | 20.6µM* | -3.1% | ? | -1.0%
O=C(NCc1cccs1)c1ccc(-c2ccc(F)c(F)c2)c2ccoc12 | 10.3µM* | ? | 11.6µM* | .
O=CC(=O)c1ccc(Cl)cc1 | ? | 0.3% | ? | .
O=C(O)/C=C/C(=O)Nc1cccc2cccnc12 | 3.2% | 0.7% | -0.1% | -1.2%
CCOC(=O)c1ccc(CN(Cc2ccc(F)cc2)S(=O)(=O)c2cc(C(=O)Nc3cccc(C(F)(F)F)c3)ccc2F)cc1 | 23.1µM* | ? | 13µM* | 5.2%
COc1ccccc1CNC(=O)c1cc2sccc2n1C | -28.8% | 0.6% | -24.4% | 3.8%
Cc1cc(-c2ccc(C)c(S(=O)(=O)NC3CCCCC3)c2)on1 | ? | 1.1% | ? | 2.6%
CN(Cc1ccccc1)S(=O)(=O)c1ccc(NS(C)(=O)=O)cc1 | -10.4% | -0.4% | ? | 0.0%
O=C(Nc1nc([C@@H]2O[C@H](CO)[C@@H](O)[C@H](O)[C@H]2O)cs1)NC(c1ccccc1)c1ccccc1 | 1.4% | -1.0% | 0.8% | .
COC(=O)C1CN(Cc2ccccc2)C(=O)C1=O (stereo not given) | -22.6% | . | 7.4% | .
COC(=O)C1=C(C)N(Cc2ccccc2)C(=S)N[C@H]1c1ccccc1 | ? | 0.7% | ? | .
Cc1nc(-c2ccccc2)nc2[nH]c(=O)n(-c3ccccc3)c(=O)c12 | ? | -11.6% | ? | 4.7%
Cc1cc(SCC(=O)c2cccs2)nc2ccccc12 | ? | 0.2% | 16.4µM* | 5.3%
COc1ccc(OCC(=O)N2CCN(C(=O)c3ccc(F)cc3)CC2)cc1 | 14.7% | -1.9% | -14.2% | -3.9%
CC(C)(C)c1ccc(OCC(=O)N(Cc2cccs2)C2CCS(=O)(=O)C2)cc1 (stereo not given) | ? | -0.7% | 16.4µM* | .
Cc1ccc(-c2nnc(SCC(C)C)n2C)cc1 | 20.6µM* | 1.7% | ? | 0.0%
C=Cc1ccc(Cn2c(=O)n(-c3ccc(C)cc3)c(=O)c3c2c2cc(OC)ccc2n3C)cc1 | 25.9µM* | ? | ? | 0.0%

Assay outcomes deposited in PubChem by National Center for Advancing Translational Sciences (NCATS).
